The values below come from the supplement of paper PMC7724964.

Common to all, as to assay: phage ELISA signal ratio (GST-PRM binding over GST background); higher = stronger binding of peptide-phage to the PRM
(In an ELISA, binding on a coated surface is turned into a signal by an enzyme label.)

Test [1] addresses MAD2L1 2-205 HORMA (domain begin residue: 2, domain end residue: 205), Q13257. The procedure, abridged: (§1)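 Each value is the phage ELISA signal on the glutathione S-transferase (GST)-domain fusion divided by the signal on GST alone. Human peptide recognition domains were expressed in 96-well plates, fused to the C-terminus of GST, and selected against an M13 phage library carrying randomized, cysteine-free, glycine-flanked hexadecapeptides on the gene-8 major coat protein. After five selection rounds, approximately 48 individual clones from rounds 4 and 5 were tested by phage ELISA, and positive clones were sequenced.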

The target of test [2] is T1, MDM4 26-106 SWIB (domain begin residue: 26, domain end residue: 106), O15151.
T1 chain: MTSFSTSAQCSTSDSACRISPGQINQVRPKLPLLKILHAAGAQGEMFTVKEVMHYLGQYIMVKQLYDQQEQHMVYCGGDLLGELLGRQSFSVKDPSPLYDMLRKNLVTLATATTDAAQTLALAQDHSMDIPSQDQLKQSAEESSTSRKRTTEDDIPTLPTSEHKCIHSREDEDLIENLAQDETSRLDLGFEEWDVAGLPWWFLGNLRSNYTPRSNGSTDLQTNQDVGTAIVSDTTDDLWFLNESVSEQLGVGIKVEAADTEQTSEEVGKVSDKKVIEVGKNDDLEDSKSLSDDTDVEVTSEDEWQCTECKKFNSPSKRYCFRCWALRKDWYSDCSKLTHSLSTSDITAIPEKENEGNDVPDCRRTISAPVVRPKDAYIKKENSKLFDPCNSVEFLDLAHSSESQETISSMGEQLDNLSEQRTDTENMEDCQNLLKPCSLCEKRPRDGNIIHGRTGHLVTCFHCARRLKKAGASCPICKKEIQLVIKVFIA
The procedure, abridged: as §1

The target of test [3] is MSH6 89-203 PWWP (domain begin residue: 89, domain end residue: 203), P52701. The procedure, abridged:
as §1

Test [4] deals with T2, SND1 650-910 TUDOR+SNase (domain begin residue: 650, domain end residue: 910), Q7KZF4.
T2 chain: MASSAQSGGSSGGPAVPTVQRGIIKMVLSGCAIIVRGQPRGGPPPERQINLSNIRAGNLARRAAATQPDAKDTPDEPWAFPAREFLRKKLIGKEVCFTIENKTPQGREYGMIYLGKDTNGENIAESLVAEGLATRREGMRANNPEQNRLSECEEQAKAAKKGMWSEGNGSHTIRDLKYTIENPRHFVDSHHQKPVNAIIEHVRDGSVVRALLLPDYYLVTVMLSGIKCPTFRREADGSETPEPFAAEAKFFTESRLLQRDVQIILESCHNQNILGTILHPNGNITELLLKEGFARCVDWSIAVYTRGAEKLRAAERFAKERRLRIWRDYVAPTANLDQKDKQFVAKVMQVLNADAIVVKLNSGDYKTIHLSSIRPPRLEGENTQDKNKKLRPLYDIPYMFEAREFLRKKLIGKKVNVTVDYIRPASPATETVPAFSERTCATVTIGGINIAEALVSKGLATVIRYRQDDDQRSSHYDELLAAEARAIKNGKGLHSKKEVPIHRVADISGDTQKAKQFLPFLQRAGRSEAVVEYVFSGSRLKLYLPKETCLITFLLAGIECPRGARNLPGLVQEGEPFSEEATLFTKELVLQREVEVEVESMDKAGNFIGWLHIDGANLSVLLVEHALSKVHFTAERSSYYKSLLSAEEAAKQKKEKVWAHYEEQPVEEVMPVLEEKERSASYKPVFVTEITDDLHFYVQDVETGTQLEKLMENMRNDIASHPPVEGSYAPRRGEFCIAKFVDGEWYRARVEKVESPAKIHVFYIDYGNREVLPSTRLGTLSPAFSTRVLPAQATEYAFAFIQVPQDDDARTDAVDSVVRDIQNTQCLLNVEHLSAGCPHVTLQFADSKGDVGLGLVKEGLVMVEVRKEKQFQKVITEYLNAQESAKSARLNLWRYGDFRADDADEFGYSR
The method in brief: as §1

MAD2L1 2-205 HORMA (domain begin residue: 2, domain end residue: 205), Q13257, sequence (Q13257 whole entry, the tested form may be a part): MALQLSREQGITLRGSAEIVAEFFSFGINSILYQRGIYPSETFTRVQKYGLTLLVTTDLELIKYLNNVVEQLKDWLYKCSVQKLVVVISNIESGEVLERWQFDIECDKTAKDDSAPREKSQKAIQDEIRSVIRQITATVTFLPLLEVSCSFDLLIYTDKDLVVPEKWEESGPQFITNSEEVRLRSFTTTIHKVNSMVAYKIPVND
MSH6 89-203 PWWP (domain begin residue: 89, domain end residue: 203), P52701, sequence (P52701 whole entry): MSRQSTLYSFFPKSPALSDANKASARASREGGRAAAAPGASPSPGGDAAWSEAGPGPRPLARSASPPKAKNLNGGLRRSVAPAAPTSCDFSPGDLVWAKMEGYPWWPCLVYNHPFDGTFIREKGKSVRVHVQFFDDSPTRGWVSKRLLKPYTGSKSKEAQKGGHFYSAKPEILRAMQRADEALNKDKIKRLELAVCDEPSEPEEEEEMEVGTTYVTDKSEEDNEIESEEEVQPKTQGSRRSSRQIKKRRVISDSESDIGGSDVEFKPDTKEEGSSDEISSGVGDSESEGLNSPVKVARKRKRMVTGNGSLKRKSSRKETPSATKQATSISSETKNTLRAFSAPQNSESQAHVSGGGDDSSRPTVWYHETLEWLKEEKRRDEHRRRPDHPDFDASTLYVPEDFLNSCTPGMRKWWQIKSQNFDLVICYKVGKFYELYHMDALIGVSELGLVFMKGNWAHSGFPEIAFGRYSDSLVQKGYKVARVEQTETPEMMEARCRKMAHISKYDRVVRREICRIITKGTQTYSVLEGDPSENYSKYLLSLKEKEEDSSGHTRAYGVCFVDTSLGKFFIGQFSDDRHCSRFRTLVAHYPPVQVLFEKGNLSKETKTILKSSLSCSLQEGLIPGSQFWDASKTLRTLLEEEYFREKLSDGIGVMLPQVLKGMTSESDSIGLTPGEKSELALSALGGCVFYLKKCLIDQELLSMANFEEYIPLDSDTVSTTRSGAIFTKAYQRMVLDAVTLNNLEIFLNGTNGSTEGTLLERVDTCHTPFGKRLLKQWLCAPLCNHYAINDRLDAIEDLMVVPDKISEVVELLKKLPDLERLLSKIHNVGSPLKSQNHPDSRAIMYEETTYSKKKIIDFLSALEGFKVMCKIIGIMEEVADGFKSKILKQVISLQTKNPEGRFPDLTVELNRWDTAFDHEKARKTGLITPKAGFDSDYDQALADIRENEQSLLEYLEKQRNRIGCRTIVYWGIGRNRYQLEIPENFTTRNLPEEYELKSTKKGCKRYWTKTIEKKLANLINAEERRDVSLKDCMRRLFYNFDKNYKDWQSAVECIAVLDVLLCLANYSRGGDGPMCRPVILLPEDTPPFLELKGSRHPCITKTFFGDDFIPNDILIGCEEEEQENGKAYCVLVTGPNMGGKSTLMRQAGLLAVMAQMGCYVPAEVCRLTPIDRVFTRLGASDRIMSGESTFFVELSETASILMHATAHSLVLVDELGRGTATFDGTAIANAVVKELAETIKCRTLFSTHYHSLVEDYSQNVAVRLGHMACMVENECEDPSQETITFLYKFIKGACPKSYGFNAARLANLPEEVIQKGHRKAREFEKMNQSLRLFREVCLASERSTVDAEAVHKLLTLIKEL

As for SWWMLQGPKQMNEIHA, in test [1], the “phage ELISA signal ratio” value stood at 8.75.

As to FVEMWNDMMFEDWDLV, the “phage ELISA signal ratio” value in test [2] stood at 26.4. Still for that read-out and setting: to IEFMDYWDSLDWMQKV belongs 14.7; to MPYAQMQFMDYWQELA, 21.3. Regarding YDFSQYWDAIPEQFIV, the “phage ELISA signal ratio” value in test [2] worked out at 18.1. DFAWWWSQMLEAEVNF: the “phage ELISA signal ratio” value in test [2] was determined as 12.3.

For the molecule YSIWMMEPPKVAPKAE, in test [1], the “phage ELISA signal ratio” value was found to be 15. As to TFSESWATLTSTSEWM, the “phage ELISA signal ratio” value in test [2] is 20.4. For the molecule AVFSQLWEAMPAVDWT, the “phage ELISA signal ratio” value in test [2] came out at 14.9. Consider TWWHLAGPRSHLTTSY, for which the “phage ELISA signal ratio” value in test [1] stood at 12.8.

Regarding FTAQDVLSHMSLWEFT, the “phage ELISA signal ratio” value in test [2] amounted to 21.7. As for DREQSGWFILRAPVYQ, the “phage ELISA signal ratio” value in test [1] amounted to 18.9. On the same count and under the same terms, under WYIIRGPMWHEPHVIE stands 8.9. As for WYMESLWQPDMMLPKF, in test [3], the “phage ELISA signal ratio” value was determined as 2.63.

Turning to AFWTHWQKLIPPEFQA, the “phage ELISA signal ratio” value in test [2] is 26.1. Consider PQTGHWIKFPKPWLEN, for which, in test [1], the “phage ELISA signal ratio” value was determined as 15.5.

As to QHSAMSAVWHFGPMWY, the “phage ELISA signal ratio” value in test [1] came to 15. In the case of DFMDFWEDATMGLVGT, the “phage ELISA signal ratio” value in test [2] came to 21.7.

Consider DSNIWLTRGPVHNTQQ, for which, in test [1], the “phage ELISA signal ratio” value was determined as 14.1. For the molecule GWFHIAPPPKQAEYTE, the “phage ELISA signal ratio” value in test [1] came to 12.8. Consider MWWYDGEMEKMIMETL, for which the “phage ELISA signal ratio” value in test [3] is 4.31; in test [4], 7.5. Turning to SWLRFKAEPPQHIAQL, the “phage ELISA signal ratio” value in test [1] is 9. For the molecule VEHEFLWHWGQIDFMM, in test [2], the “phage ELISA signal ratio” value is 16. Regarding MPLFMDLWQDMMPTNY, in test [2], the “phage ELISA signal ratio” value came out at 17.9. In the case of KDFSMWWVELKEVEVS, the “phage ELISA signal ratio” value in test [2] amounted to 17.4. As to KMELSFWEFWQVLQHE, the “phage ELISA signal ratio” value in test [2] was 18.

As to VWYHWQPPDSPINVIE, the “phage ELISA signal ratio” value in test [1] is 11.6. Take VWYRFEPAPMPKPHGQ: the “phage ELISA signal ratio” value in test [1] came out at 20.4. Turning to MVEQQVFWYLWMELMN, in test [2], the “phage ELISA signal ratio” value was found to be 19.4.
